Source: PubChem (National Center for Advancing Translational Sciences (NCATS))
JMJD2A Tudor inh: inhibitors of human JMJD2A Tudor domain. O75164. AlphaScreen JMJD2A-Tudor / H3K4me3 peptide binding. Potency, µM (doses to about 114 µM), for inactives: top-dose activity change, negative = inhibition, actives largely listed as inhibitors. 390,000 compounds, 4.4% hits. AID 504339; also: potency is read from the fitted curve at half-maximal effect; % is scaled to controls: 0 for no effect and ±100 for the full control effect; nearly all actives have a fitted effect of over 50% in size
HP1b binding inh: inhibitors of HP1-beta chromodomain binding to methylated histone tails | P83916 | AlphaScreen HP1-beta / biotin-H3K9me3 peptide binding | Potency, µM (series often up to 114 µM), for inactives: at the top dose activity change, negative = inhibition, actives largely listed as inhibitors | 390,000 compounds, 0.56% hits; also: potency is read from the fitted curve at half-maximal effect; nearly all actives have a fitted effect of over 70% in size
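HP1-beta protein (50 nM final) preincubated 30 min at room temperature with biotinylated H3(1-18)K9me3 peptide (50 nM) in PBS pH 7.4, 0.01% Tween-20, then compound added for 30 min. AlphaScreen streptavidin donor/nickel chelate acceptor beads (10 ug/mL final), 30 min dark, luminescence read.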
CtBP-E1A inh: blocks the CtBP interaction with E1A; AlphaScreen GST-E1A/His-CtBP binding, 1536-well; stronger effect = lower value; 340,000 compounds, 0.49% hits; activity change, % (concentration not given with the values); AID 651724; in the data active = activity change below about -65%; inconclusive = mostly about -30% to -63%; also: % is scaled to controls: 0 for no effect and ±100 for the full control effect
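In 5 uL wells, 23 nL compound meets equimolar GST-E1A and His-CtBP (5X stock 125 nM each) for 2 h, 37 °C. Beads (5X, 50 ug/mL) then 1 h, 37 °C, dark.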
BAZ2B block: inhibitors of human BAZ2B bromodomain; Q9UIF8; AlphaScreen BAZ2B-H3K14Ac peptide displacement; AID 504333; Potency, µM (series often up to 114 µM), for the others: at the top dose activity change, negative = inhibition, hits mostly inhibitors; 360,000 compounds, 4.4% hits; also: potency is read from the fitted curve at half-maximal effect; % is scaled to controls: 0 for no effect and ±100 for the full control effect; nearly all actives have a fitted effect of over 60% in size
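AlphaScreen displacement of biotin-H3(5-23)K14Ac peptide (50 nM final) from BAZ2B (50 nM final) in PBS pH 7.4, 0.01% Tween-20; complex preformed 30 min RT, then compounds (top 110 uM) 30 min RT, beads 20 min dark.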
G9a inh: G9a (human) methyltransferase inhibition. G9a H3K9 monomethylation, AlphaScreen, 2 h. Potency, µM (titrated, usually from 102 µM), for inactives: at the highest dose activity, negative = inhibition, hits mostly inhibitors. 350,000 compounds, 8.8% hits. AID 504332; also: potency is read from the fitted curve at half-maximal effect; % is scaled to controls: 0 for no effect and ±100 for the full control effect; nearly all actives have a fitted effect of over 75% in size
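Chemiluminescent proximity detection of H3K9 monomethylation, read after 10 min bead incubation in the dark. Reaction: 20 nM G9a, 500 nM biotin-H3K9 peptide, 20 uM SAM cofactor, 2 h, room temperature, following 15 min enzyme-compound preincubation.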
Six1-Eya2 blk: blocks human Six1 binding to Eya2 | Q15475+O00167 | AlphaScreen GST-Six1/His-Eya2 binding, biochemical; stronger effect = lower value | activity change, % (test concentration not listed) | 360,000 compounds, 0.56% hits | AID 651725; in the data active = activity change below about -65%; inconclusive = mostly about -30% to -63%; also: % is scaled to controls: 0 for no effect and ±100 for the full control effect
Target sequence (O00167 whole entry, looked up): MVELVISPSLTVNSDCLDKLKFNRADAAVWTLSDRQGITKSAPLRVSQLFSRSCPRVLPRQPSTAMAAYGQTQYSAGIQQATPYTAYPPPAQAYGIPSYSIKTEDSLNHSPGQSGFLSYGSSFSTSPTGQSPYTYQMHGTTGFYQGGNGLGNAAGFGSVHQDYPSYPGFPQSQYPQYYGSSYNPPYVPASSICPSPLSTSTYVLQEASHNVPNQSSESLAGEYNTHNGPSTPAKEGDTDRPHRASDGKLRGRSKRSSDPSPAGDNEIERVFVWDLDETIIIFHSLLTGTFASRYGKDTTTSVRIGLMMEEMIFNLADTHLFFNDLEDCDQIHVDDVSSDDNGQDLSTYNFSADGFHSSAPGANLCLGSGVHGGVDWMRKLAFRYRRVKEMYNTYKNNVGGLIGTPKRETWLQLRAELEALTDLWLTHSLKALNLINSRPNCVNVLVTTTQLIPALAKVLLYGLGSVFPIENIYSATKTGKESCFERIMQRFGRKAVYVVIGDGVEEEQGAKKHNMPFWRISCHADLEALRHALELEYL
Target sequence (Q15475 whole entry, looked up): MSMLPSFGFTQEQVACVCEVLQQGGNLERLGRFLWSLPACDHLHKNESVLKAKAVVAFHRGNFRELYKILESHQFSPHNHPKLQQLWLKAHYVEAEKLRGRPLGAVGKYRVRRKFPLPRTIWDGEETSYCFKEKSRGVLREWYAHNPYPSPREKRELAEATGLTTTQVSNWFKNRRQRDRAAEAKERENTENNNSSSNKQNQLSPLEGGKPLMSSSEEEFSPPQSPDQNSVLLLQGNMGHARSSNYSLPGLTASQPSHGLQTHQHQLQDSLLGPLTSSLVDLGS
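Six1/Eya2 binding was read as AlphaScreen signal after compounds were pinned into GST-Six1 plus His-tagged Eya2 (5X stock 250/500 nM) in pH 8.0 Tris/NaCl/TCEP buffer, beads added, then incubated 1 h, 37 C, dark.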
* marks the source's active call; other numbers are inactive results; ? = inconclusive; . = not tested or not shown; ! = a repeat was not active; [ ] = dose if it differs, or a comment. Only some compounds are listed: those with a hit (about 10% of all), similar ones and a draw of the others. Unless noted, calls follow the shape of the dose curve; as a rule, active = well fitted inhibition curve with a large enough effect; inconclusive = small, poorly fitted or top-dose-only effect; inactive = no such curve, though single readings can be large or run the other way.

SMILES	JMJD2A Tudor inh	HP1b binding inh	CtBP-E1A inh	BAZ2B block	G9a inh	Six1-Eya2 blk
CN(C)S(=O)(=O)c1ccc2c(c1)nnn2CCNC(=O)Nc1ccc(Br)cc1	8.9%	39.3%	.	-11.3%	6.5%[12.7 µM]	.
Cn1nccc1NC(=O)c1nccnc1C(=O)O	-2.9%	21.7%	.	?	39.8µM*	3.3
Cc1ccc(/C=C/C(=O)OCC(=O)Nc2cccc(S(=O)(=O)N(C)C)c2)o1	-29.1%	-24.6%	7.6	79.4µM*	?	-4.3
CCN(CC)c1ccc(/C=N/NC(=O)c2ccco2)cc1	-23.6%	18.5%	-26.1	-8.6%	-3.8%[59 µM]	-11.3
COc1ccc(S(=O)(=O)N2N=C(c3cccc(NS(C)(=O)=O)c3)CC2c2ccco2)cc1 (stereo not drawn)	2.7%	66.1%	.	-29.9%	44.7µM*	-24.2
CCCS(=O)(=O)N1CCN(Cc2c[nH]c3ccccc23)CC1	22.4µM*	?	-10.1	50.1µM*	25.1µM*	4.2
Cc1ccc(CNCc2ccco2)cc1	28.2µM*	-4.7%	.	56.2µM*	22.4µM*	-2.5
Cc1ccc(NC(=O)CC(NCC2CCCO2)C(=O)O)cc1C (stereo not drawn)	-12.6%	12.4%	1.1	-29.6%	2.24µM*	6.6
O=C(NCC(c1cccnc1)N1CCN(Cc2ccccc2)CC1)C(=O)Nc1cccc(F)c1 (stereo not drawn)	-8.2%	37.2%	.	-3.9%	-11.1%[59 µM]	.
CCOC(=O)c1ccc(-n2c(CN3CCC(C(N)=O)CC3)nc3ccc([N+](=O)[O-])cc3c2=O)cc1	-28.3%	14.9%	-6.9	.	?	0.8
O=C(NCCCn1ccnc1)c1cccnc1	-6.9%	47.5%	4.1	-11.3%	6.9%[59 µM]	4.7
Oc1c(Cl)cc(Cl)cc1C=Nc1ccccc1N1CCCC1	.	.	.	44.7µM*	10µM*	.
CCOC(=O)N1CCN(C(=O)Nc2sc3nc4n(c(=O)c3c2C)CCC(C)CC4)CC1 (stereo not drawn)	-28.7%	9.0%	0.0	-34.7%	31.6µM*	-14.0
COc1cccc(-c2ccc3c(N)c(C(=O)c4ccc(Br)cc4)sc3n2)c1	2.4%	39.1%	.	5.1%	34.2%[59 µM]	.
O=c1cc(-c2ccccc2)[nH]c2ccc(F)cc12	-16.6%	35.3%	7.2	5.1%	79.4µM*!	2.2
O=c1c2ccccc2nc(SCc2cn3ccsc3n2)n1-c1ccccc1	?	2.5%	-6.8	?	10µM*	-8.9
COc1ccc(C(=O)Nc2nc3nc(-c4ccccc4)cc(=O)n3[nH]2)cc1	-13.2%	37.3%	-8.0	11.7%	?	-17.4
COc1cc(NC(=O)c2cnc(N)s2)cc(C(=O)Nc2cccc(C(F)(F)F)c2)c1	31.6µM*	-14.0%	-5.1	20µM*	?	0.4
c1ccc(CNc2nc(N3CCN(Cc4ccccc4)CC3)nc3ccccc23)cc1	-33.8%	-2.5%	-16.4	50.1µM*	?	-10.9
COc1ccc(/C(C)=N/NC(=O)c2ccncc2)cc1	-2.7%	.	.	-1.5%	-9.0%[59 µM]	1.0
CCOc1ccccc1NC(=O)Cn1c(=O)n(Cc2cccs2)c(=O)c2cccnc21	-10.2%	24.4%	.	0.6%	9.9%[59 µM]	.
COc1cc2c(=O)n(CCCN3CCOCC3)c(=S)[nH]c2c(OC)c1OC	31.6µM*	-10.5%	-1.3	-3.3%	12.6µM*	-1.5
CCCCCCNc1c([N+](=O)[O-])cc(C)cc1[N+](=O)[O-]	12.6µM*	8.91µM*	?	.	.	?
Cc1cccc(N2CCN(C(=O)c3ccc(NC(=O)c4nsc5ccccc45)cc3)CC2)c1C	-11.0%	22.1%[57 µM]	.	1.4%	-0.1%[59 µM]	.
COc1ccc(NC(=S)NCCSc2ccc(Cl)cc2)c(OC)c1	-32.9%	-21.4%	0.9	?	12.6µM*	-9.6
SMILES	JMJD2A Tudor inh	HP1b binding inh	CtBP-E1A inh	BAZ2B block	G9a inh	Six1-Eya2 blk
COc1cc(/C=N/N2CCN(Cc3ccc(C)cc3)CC2)cc(OC)c1O	39.8µM*	?	-19.6	56.2µM*	.	-17.2
CC(=O)c1ccc(N2CCN(C(=O)C3CCCN(c4ncnc5c4nc4n5CCCCC4)C3)CC2)cc1 (stereo not drawn)	-13.0%	26.6%	-20.8	?	.	-3.5
CCOc1ccc2nc(NC(=O)CN3C(=O)NC4(CCCC4)C3=O)sc2c1	-23.4%	-1.1%	-4.7	-2.1%	50.1µM*	3.5
COc1ccc(Cn2ccc3nc(C)c(C(=O)Nc4ccc(OC)cc4)cc3c2=O)cc1	-4.7%	72.3%	.	4.2%	-4.1%[59 µM]	.
CCOC(=O)c1c(C)[nH]c(C)c1S(=O)(=O)N1CCCC(C(=O)NCc2cccc(OC)c2)C1 (stereo not drawn)	-8.8%	18.2%	.	-7.7%	-29.6%[59 µM]	.
O=C(O)CCc1ccc(-c2ccc(F)cc2)n1CCC(=O)O	-19.7%	29.7%	7.6	-21.5%	11.2µM*	2.0
O=CC(O)C(O)C(O)C(O)CO (stereo not drawn)	.	.	.	.	3.7%[59 µM]	.
O=[N+]([O-])c1ccc(-c2nnc3cccc(Cl)n23)cc1	56.2µM*	21.9%	-16.4	?	35.5µM*	1.1
O=C(O)/C=C/c1nc(-c2ccccc2)n2ccccc12	-28.4%	5.6%	-1.2	44.7µM*	11.2µM*	-8.6
COc1ccc(-c2cc3nc(-c4ccc(C)cc4)cc(C(F)(F)F)n3n2)cc1	9.0%	38.7%	.	7.5%	-32.1%[59 µM]	.
COc1cc(OC)c(Nc2nc3ccccc3c3nncn23)cc1Cl	-15.4%	27.0%	.	1.6%	-3.5%[59 µM]	.
O=C(CSc1nc(-c2ccccc2)ns1)NCC1CCCO1 (stereo not drawn)	-4.1%	-6.3%	-6.8	-16.4%	22.4µM*	-6.2
Cc1nc2cc(N3CCCCC3)c(NC(=O)c3cccnc3)cc2c(=O)n1Cc1ccccc1	-3.5%	38.1%	-5.2	1.1%	-9.8%[59 µM]	2.9
O=C(NCCCn1ccnc1)/C(=C/c1ccco1)NC(=O)c1cccs1	-8.3%[11.4 µM]	30.1%	.	79.4µM*	?	-0.1
CC1CCc2nc3ncn(Cc4ccccc4C#N)c(=O)c3cc2C1 (stereo not drawn)	-12.8%	21.7%[57 µM]	.	-1.7%	7.4%[59 µM]	.
Cc1cc(C)nc(SCC(=O)N/N=C/c2cccn2-c2ccc(O)cc2)n1	?	-26.4%	-9.5	?	39.8µM*	-20.2
Nc1c(Cl)cc(C2=NCCn3c2c2ccccc2[n+]3[O-])cc1Cl	3.55µM*	44.8%	.	?	?	-13.7
CCc1c(C)sc(NC(=O)c2ccccc2[N+](=O)[O-])c1C(N)=O	-5.7%	14.7%	-4.0	-6.1%	44.7µM*	-6.1
O=C(Cn1ncc2c(=O)oc3ccccc3c21)N1CCN(c2ccc(Cl)cc2)CC1	-11.7%	24.7%	.	.	-17.8%[59 µM]	.
N#Cc1nc(Nc2cc(F)cc(F)c2)c2ncn(C3CCCC3)c2n1	-2.7%	.	.	.	.	.
COC(=O)c1c(NC(=O)CC2Nc3cc(C)c(C)cc3NC2=O)sc(C)c1C (stereo not drawn)	-11.7%	29.9%	0.2	0.2%	20µM*	1.3
c1ccc2[nH]ccc2c1	.	.	.	.	3.6%[12.7 µM]	.
O=C(Nc1nnc(-c2ccco2)o1)c1ccc2ccccc2c1	-15.2%[57.1 µM]	48.1%	-18.7	8.2%	-4.1%[59 µM]	-17.9
